# Screen size: about 360,000 compounds; about 10,000 (2.8%) were called active. Inconclusive results (about 4%) are left out. Calls come from the whole dose curve; as a rule, active = well fitted inhibition curve with a large enough effect; inconclusive = small, poorly fitted or top-dose-only effect; inactive = flat fitted curve, though single readings scatter. Shown is part of a subset that was picked to be rich in actives.
# Biological target: Serine/threonine-protein kinase PLK1 (Homo sapiens) (UniProt P53350)
# Experiment: qHTS for Inhibitors of PLK1-PDB (polo-like kinase 1 - polo-box domain): Primary Screen; note: nearly all actives have a fitted effect of over 65% in size; for max response, negative = inhibition: series mostly up to about 57 µM
# Conditions: Plk1 PBD binding of FITC phosphopeptide, fluorescence polarization
# % is set by controls: 0 for no effect and ±100 for the full control effect; potency is the fitted concentration of half-maximal effect.
# Chain of Serine/threonine-protein kinase PLK1 (Homo sapiens) (P53350 whole entry, looked up, the tested form may be a part): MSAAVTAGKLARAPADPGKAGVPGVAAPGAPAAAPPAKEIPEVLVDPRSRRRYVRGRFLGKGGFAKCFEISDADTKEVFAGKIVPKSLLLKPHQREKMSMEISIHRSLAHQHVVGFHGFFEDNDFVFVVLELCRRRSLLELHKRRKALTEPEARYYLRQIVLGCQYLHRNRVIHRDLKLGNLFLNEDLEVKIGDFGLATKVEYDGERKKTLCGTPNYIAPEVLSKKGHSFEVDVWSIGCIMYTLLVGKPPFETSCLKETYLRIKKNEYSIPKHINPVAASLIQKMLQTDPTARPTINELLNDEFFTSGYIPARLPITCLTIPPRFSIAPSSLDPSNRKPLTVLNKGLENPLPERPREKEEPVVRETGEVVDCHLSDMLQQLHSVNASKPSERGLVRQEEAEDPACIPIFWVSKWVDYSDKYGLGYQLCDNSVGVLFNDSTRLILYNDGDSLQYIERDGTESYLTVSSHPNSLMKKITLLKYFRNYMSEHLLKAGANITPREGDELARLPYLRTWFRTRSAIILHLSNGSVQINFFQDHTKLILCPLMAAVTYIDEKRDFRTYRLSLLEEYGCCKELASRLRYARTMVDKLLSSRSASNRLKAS
SMILES,"max response, negative = inhibition",Potency
COc1ccccc1C1C(C#N)=C(N)Oc2c1c(-c1ccccc1)nn2-c1ccccc1 (stereo not given),-0.276% (inactive),–
O=C(NCc1cccnc1)c1cc(C2CCCN(C(=O)CCCc3ccccc3)C2)on1 (stereo not given),7.06% (inactive),–
O=C(Nc1ccc(N2CCOCC2)cc1)c1cccc2c(-c3ccc(F)c(F)c3)coc12,-15% (inactive),–
CCCCN(C=O)c1c(CC)nc2c(OCCC3CCCCC3)cccn12,-1.3% (inactive),–
O=C1NC[C@H](Cc2ccc(O)cc2)N(C[C@@H]2CCCN2C[C@H](Cc2ccccc2)N2C[C@H](Cc3ccccc3)N(CC3CCCCC3)C(=O)C2=O)C1=O,-9.78% (inactive),–
CSc1nc(N(C)NC(=O)c2cccc(C)c2)c2ccccc2n1,-6.24% (inactive),–
Cc1ccc(S/C(=N\S(=O)(=O)c2ccc(Cl)cc2)c2ccccc2)cc1,–,2.67 µM (active)
O=[N+]([O-])c1cccc(/C([O-])=C(/C(=S)Nc2ccccc2F)[n+]2ccccc2)c1,-15% (inactive),–
CCOc1ccc(CCN2C(=S)N([C@@H](CC(C)C)CN3CCC[C@@H]3CN3C(=S)NC[C@@H]3Cc3ccc(O)cc3)C[C@@H]2Cc2ccc(O)cc2)cc1,5.13% (inactive),–
Cc1cc(C)n2nc(C(=O)N3CCN(Cc4ccc5c(c4)OCO5)CC3)nc2n1,-1.06% (inactive),–
Cc1cc(Br)cn2c(Cc3ccccc3C(F)(F)F)c(-c3ccc(Cl)cc3)nc12,2.92% (inactive),–
CC(=O)Nc1cnc(-c2ccc(O)cc2C)cn1,-2.97% (inactive),–
O=[N+]([O-])c1ccc(CN2CC(N3CC=CC3)CS2(=O)=O)cc1 (stereo not given),-4.83% (inactive),–
CC(C)(C)c1cc(CN2CCN(CCC#N)CC2)cc(C(C)(C)C)c1O,–,8.44 µM (active)
CCc1ccccc1NC(=O)CSc1nnc([C@@H](NC(=O)OC(C)(C)C)C(C)CC)o1 (stereo not given in full),-15.7% (inactive),–
O=C(CSc1ncn[nH]1)Nc1nc2c(F)c(F)c(F)cc2s1,-14.3% (inactive),–
CC1(C(=O)NS(=O)(=O)c2cccc(F)c2)CCN1C(=O)Cc1ccc(Cl)cc1Cl (stereo not given),1.99% (inactive),–
O=C(NCc1cccc(C(F)(F)F)c1)c1ccc2sc(COCCO)nc2c1,-3.85% (inactive),–
C/C(=N\Nc1cccc(C(=O)O)c1)c1ccc2c(c1)Nc1ccccc1S2,–,26.7 µM (active)
CCN=C1SC(CC(=O)Nc2ccc(C)cc2)C(=O)N1CC (stereo not given),-1.27% (inactive),–
Cc1cc(NC(=O)CSc2nc3cc(Cl)ccc3c(=O)n2Cc2ccco2)no1,–,21.2 µM (active)
COc1cc(C2/C(=C(\O)c3ccc4c(c3)CC(C)O4)C(=O)C(=O)N2Cc2ccco2)ccc1O (stereo not given),-6.21% (inactive),–

SMILES,"max response, negative = inhibition",Potency
COc1cccc(NC(=O)Cn2cnc3sc(C)c(S(=O)(=O)N4CCN(C)CC4)c3c2=O)c1,–,8.44 µM (active)
CCOP(=O)(OCC)C(Cc1ccccc1)N=C(c1ccccc1)c1ccccc1 (stereo not given),-2.76% (inactive),–
CN1C(=O)/C(=C\c2cc(Br)cs2)c2ccccc21,9.61% (inactive),–
Cc1ccc(S(=O)(=O)/N=C(/Nc2ccc3[nH]c(=O)[nH]c3c2)c2ccccc2)cc1,-15.4% (inactive),–
CCOC(=O)[C@]12CCCC=C1N(CCC1=CCCCC1)C(=O)[C@H](CC(=O)NCCCOC)C2,2.46% (inactive),–
O=C(CSc1nnnn1C1CCCC1)N1CCCCC1,-1.23% (inactive),–
O=C(N/N=C/c1cc2c(cc1Br)OCO2)C1COc2ccccc2O1 (stereo not given),6.15% (inactive),–
COC(=O)c1sc(=S)n(-c2ccccc2)c1N,–,10 µM (active)
CCCCCCCCN1C(=O)[C@H](CC(=O)NCC23CC4CC(CC(C4)C2)C3)C[C@@]2(C(=O)OC)CCCCC=C12,-9.18% (inactive),–
CCOc1cc(/C=N/O)ccc1OCc1ccccc1F,5.59% (inactive),–
COCCNC(=O)c1cc2c(Br)ccc(Br)c2nc1N,-4.02% (inactive),–
COc1ccc(/C=C2\SC(=S)N(CCC(=O)N3CCOCC3)C2=O)cc1OC,-7.23% (inactive),–
CN(Cc1ccccc1)C(=O)CCC1CCN(C(=O)c2ccco2)CC1,-7.2% (inactive),–
CC(=O)Nc1ccc2nc(NC(=O)CS(=O)(=O)c3ccc(F)cc3)sc2c1,-4.56% (inactive),–
OC[C@@H]1CN(Cc2ccncc2)C[C@H](n2cnc3c(N4CCN(c5ccccc5)CC4)ncnc32)O1,-12.1% (inactive),–
O=C(NC1Cc2ccccc2C1)c1cc(COc2cccc(C(F)(F)F)c2)on1,-5.34% (inactive),–
O=C(NCc1cccnc1)c1cc(C2CCCN(C(=O)C3CCCCC3)C2)on1 (stereo not given),0.902% (inactive),–
C/C(Cn1nnc2ccccc21)=N\OC(=O)c1cc(F)c(F)cc1Cl,-15% (inactive),–
O=C(c1ccc(N2CCCC2=O)cc1)N1CCN(c2ccc(C(F)(F)F)cc2[N+](=O)[O-])CC1,-12.4% (inactive),–
CCN(CC(=O)NC1CCS(=O)(=O)C1)c1nc(-c2cccnc2)nc2ccccc12 (stereo not given),-6.17% (inactive),–
CO[C@@H]1CN(C)C(=O)c2cc(NC(=O)Nc3cc(F)ccc3F)ccc2OC[C@H](C)N(C(=O)c2ccccn2)C[C@@H]1C,-4.19% (inactive),–
O=C(NC(=S)Nc1ccc(S(=O)(=O)N2CCOCC2)cc1)c1ccccc1[N+](=O)[O-],–,33.6 µM (active)

SMILES,"max response, negative = inhibition",Potency
CCn1cc(S(=O)(=O)c2cccc(C)c2)c(=O)c2cc(F)c(N3CCN(C)CC3)cc21,-10.2% (inactive),–
CC(=O)CSc1nc(CCc2ccccc2)c(C#N)c(=O)[nH]1,5.25% (inactive),–
CCOC(=O)c1c(NC(=O)C2CC=CCC2C(=O)O)sc(C)c1CC (stereo not given),–,26.7 µM (active)
Cn1cnc(S(=O)(=O)N2C[C@@H](O)COC[C@@H]3O[C@H](CC(=O)NC4CCC4)CC[C@H]32)c1,-0.717% (inactive),–
O=C(NCc1ccccc1)C1c2ccccc2OCC(=O)N1CCCN1CCOCC1 (stereo not given),-0.492% (inactive),–
CCN(CC)C(=O)C1=C(C)N(Cc2ccc(F)cc2)C(=O)C(CC(=O)NCc2cccc3ccccc23)C1 (stereo not given),-13.9% (inactive),–
O=C(O)c1cccc(S(=O)(=O)Nc2ccc(O)cc2Sc2nc3ccccc3s2)c1,–,13.4 µM (active)
Cc1ccc(S(=O)(=O)N2CCN(S(=O)(=O)N3CCOCC3)CC2)cc1,-4.72% (inactive),–
CCCCCCCCCCOC(=O)Cn1c(COc2ccc(C)cc2)[n+](C)c2ccccc21,-18.7% (inactive),–
CC1(C(=O)Nc2cccc(Oc3ccccc3)c2)CCN1Cc1ccccc1Cl (stereo not given),-5.84% (inactive),–
CC1CCN(C(=S)c2cccc(O)c2)CC1,–,18.9 µM (active)
CCOC(=O)[C@]12CCC=C1N(CCC1=CCCCC1)C(=O)[C@H](CC(=O)NCc1ccc(C)o1)C2,-24.8% (inactive),–
COCCn1c(SCC(=O)Nc2nc(C)cs2)nnc1C(C)C,-12.4% (inactive),–
O=S(=O)(c1cccc(C(F)(F)F)c1)N1c2ccccc2-n2cccc2C1c1cccnc1 (stereo not given),4.88% (inactive),–
CCc1nc2c(OCCOc3ccccc3)cccn2c1N(C=O)Cc1ccc(OC)cc1,-6.91% (inactive),–
CCOc1ccccc1N1CCN(C(=S)Nc2ccc(S(N)(=O)=O)cc2)CC1,-0.318% (inactive),–
Cn1nnnc1-c1cc(Cl)cc(Cl)c1,–,26.7 µM (active)
CCc1cc(C(=O)N(CC)CC(=O)Nc2c(F)cccc2F)sc1C,-2.84% (inactive),–
CC(=O)N(C1=C(Cl)C(=O)c2ccccc2C1=O)c1ccc(C(=O)O)cc1,–,2.99 µM (active)
Cc1ccc2[nH]cc(CCCN3C(=O)c4ccccc4C3=O)c2c1,–,29.9 µM (active)
OC[C@@H]1CN(Cc2ccc(-c3ccccc3)cc2)C[C@H](n2cnc3c(NC4CCCC4)ncnc32)O1,4% (inactive),–
CC(C)(C)c1cc(C(=O)NCc2cccnc2)ccn1,-6.13% (inactive),–

SMILES,"max response, negative = inhibition",Potency
Cc1cccc(C)c1NC(=O)CSc1nc2c([nH]1)c(=O)n(C)c(=O)n2C,-5.89% (inactive),–
CC(C)c1ccc(C(=O)OC2CCOC2=O)cc1 (stereo not given),-4.1% (inactive),–
Cc1cc(C)c([N+](=O)[O-])cc1-c1ccc(/C=N/NC(=O)c2nonc2N)o1,0.266% (inactive),–
COc1ccc(C(C)(NC(C)=O)c2nc(-c3ccc(S(C)(=O)=O)cc3)cs2)cc1 (stereo not given),0.405% (inactive),–
COc1ccc(CS(=O)/C(Cl)=C(/Cl)C(=O)Nc2ccc(OC)nc2)cc1 (stereo not given),–,2.67 µM (active)
CCOC(=O)[C@]12CCCC=C1N(Cc1ccc3c(c1)OCO3)C(=O)[C@H](CC(=O)NCc1cccs1)C2,-29.1% (inactive),–
CC(C)(C)S(=O)N1Cc2cc(C(=O)NCCCN3CCOCC3)nc(-c3cccc(-c4cc5ccccc5o4)c3)c2[C@H]1CCO (stereo not given in full),-5.28% (inactive),–
COc1ccc(NC(=O)C[C@H]2C(=O)N(CCc3ccccc3)C[C@@H]2C)cc1,-7.3% (inactive),–
CCCCC(O)C1=C[N+](=O)CC=C1 (stereo not given),-14.2% (inactive),–
CSc1ncc(Sc2ccccc2)c(C(=O)O)n1,–,23.8 µM (active)
CCCCN1C(=O)/C(=C(/C#N)C(N)=O)c2ccccc21,-17.1% (inactive),–
N#Cc1ccc(/C=C2\CCn3c2nc2cc(C(=O)O)ccc2c3=O)cc1,-8.35% (inactive),–
Cc1ccc(NC(=O)Cn2sc3ccccc3c2=O)cc1,–,2.38 µM (active)
COc1ccc(C2CC(c3cccc(OC)c3)=NN2c2ccc(S(N)(=O)=O)cc2)cc1 (stereo not given),-4.37% (inactive),–
CCN(CC)S(=O)(=O)c1ccc(NC(=O)c2cccnc2Cl)c(NC(=O)c2cccnc2Cl)c1,–,23.8 µM (active)
O=C(CC(Cc1ccccc1)C(=O)O)NCCc1ccc2c(c1)OCO2 (stereo not given),-0.693% (inactive),–
Cc1cccc(NC(=O)CN2CCCN(S(=O)(=O)c3ccc(Br)s3)CC2)c1,–,21.2 µM (active)
CC(C)Oc1ccc(CCc2n[nH]c(=S)n2Cc2ccccc2)cc1,-8.99% (inactive),–
CCOc1cc(/C=N/NC(=O)c2ccncc2)cc(Br)c1O,-2.72% (inactive),–
